Structures are written as SMILES. Values joined by “and” are separate entries in the source; they are usually repeats but may differ in a detail not shown here. Equal entries are not always repeated. Records with an inconclusive call do not appear. Where a structure was tested more than once in an assay, its records may differ in their call. Active and inactive are the calls of the source. How the source made its calls: active means hit-call score of the fitted dose curve at least 0.9, where 1 is the maximum; inconclusive means response in the unintended direction; inactive means score below 0.9.

Sequence of Androgen Receptor/SRC-1 Co-activator, AR (gene 367) (P10275 whole entry, looked up, the tested form may be a part): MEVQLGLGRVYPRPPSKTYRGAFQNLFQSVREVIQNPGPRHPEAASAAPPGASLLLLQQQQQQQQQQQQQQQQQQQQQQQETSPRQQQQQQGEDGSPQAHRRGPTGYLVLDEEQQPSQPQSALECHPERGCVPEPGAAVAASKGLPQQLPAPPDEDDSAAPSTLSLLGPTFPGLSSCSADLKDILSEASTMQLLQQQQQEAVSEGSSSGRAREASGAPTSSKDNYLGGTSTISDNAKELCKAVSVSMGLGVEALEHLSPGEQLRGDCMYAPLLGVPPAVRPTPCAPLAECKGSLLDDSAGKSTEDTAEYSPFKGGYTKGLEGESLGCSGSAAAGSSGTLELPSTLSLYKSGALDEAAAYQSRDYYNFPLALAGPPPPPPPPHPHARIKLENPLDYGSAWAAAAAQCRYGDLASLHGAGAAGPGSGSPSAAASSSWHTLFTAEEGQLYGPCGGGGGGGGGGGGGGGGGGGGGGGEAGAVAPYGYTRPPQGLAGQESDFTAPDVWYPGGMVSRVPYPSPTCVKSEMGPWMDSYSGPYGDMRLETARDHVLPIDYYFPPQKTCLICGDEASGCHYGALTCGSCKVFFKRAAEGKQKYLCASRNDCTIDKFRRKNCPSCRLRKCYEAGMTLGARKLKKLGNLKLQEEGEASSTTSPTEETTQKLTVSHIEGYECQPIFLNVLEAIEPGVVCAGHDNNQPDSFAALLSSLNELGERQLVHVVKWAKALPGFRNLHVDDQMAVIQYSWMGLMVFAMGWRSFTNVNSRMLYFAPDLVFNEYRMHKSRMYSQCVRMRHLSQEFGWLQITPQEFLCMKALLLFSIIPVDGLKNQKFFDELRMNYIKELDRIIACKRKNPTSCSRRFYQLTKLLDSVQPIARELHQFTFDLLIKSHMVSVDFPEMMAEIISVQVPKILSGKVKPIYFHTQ

The experiment has as its target Androgen Receptor/SRC-1 Co-activator, AR (gene 367) (UniProt P10275). Put plainly: OT_AR_ARSRC1_0480: Odyssey Thera (OT) 8-hour HEK293T Protein-Complementation Assay for Androgen Receptor/SRC-1 Co-activator (AID 2283354).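 Further: hits raise the complementation signal above DMSO so AC50 marks enhancers.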 As for the experimental part:
OT_AR_ARSRC1_0480 is a cell-based, single-readout assay that uses HEK293T, a human kidney cell line, with measurements taken at 8 hours after chemical dosing in a 384-well plate.OT_AR_ARSRC1_0480 is one of one assay component(s) measured or calculated from the OT_AR_ARSRC1_0480 assay. It is designed to make measurements of protein fragment complementation, a form of binding reporter, as detected with fluorescence intensity signals by Protein-fragment Complementation technology.Data from the assay component OT_AR_ARSRC1_0480 was analyzed into 1 assay endpoint. This assay endpoint, OT_AR_ARSRC1_0480, was analyzed in the positive analysis fitting direction relative to DMSO as the negative control and baseline of activity. Using a type of binding reporter, measures of receptor for gain-of-signal activity can be used to understand the binding at the pathway-level as they relate to the gene AR. Furthermore, this assay endpoint can be referred to as a primary readout, because the performed assay has only produced 1 assay endpoint. To generalize the intended target to other relatable targets, this assay endpoint is annotated to the nuclear receptor intended target family, where the subfamily is steroidal.
Protein-fragment complementation assay, or PCA, is a method for the identification and quantification of protein-protein interactions. In the PCA, the proteins of interest ("bait" and "prey") are each covalently linked to fragments of a third protein (e.g. DHFR, which acts as a "reporter"). Interaction between the bait and the prey proteins brings the fragments of the reporter protein in close proximity to allow them to form a functional reporter protein whose activity can be measured. The OT AR / SRC-1 assay assessed androgen receptor chemical interactions using a rapidly maturing, intensely fluorescent mutant of YFP known as Venus, rationally dissected into two separate fragments. […] Fusion constructs were transfected into HEK293T cells with a (Gly4Ser)2 linker between the AR/SRC-1 and YFP fragment genes to facilitate complementation when interacting proteins bring fragments into close proximity. The construct is stably expressed in HEK293T cells. […] Images were acquired on an Evotec Opera at 2 wavelengths (488 and 635nm), and the ratio of fluorescence in the nucleus relative to fluorescence in the cytoplasm (N/C Ratio) in the 488nm channel was calculated for a minimum of 400 cells per image. Both agonists and antagonists of the AR receptor induce nuclear translocation to varying degrees. […] The OT AR/SRC-1 assay was also run for 16 hours (see description for OT_AR_ARSRC1_0960).
For `CO/N=C(/C(=O)OC)c1ccccc1COc1ccccc1C`, the call was inactive.

Broadly, the AC50 is the concentration at which the activity in the assay is half-maximal. For the compound `CCCCCCCc1ccc(O)cc1`, the outcome was inactive; the half-maximal activity concentration (AC50) was 74.4 µM (active) and 73.3 µM (active).

With `CCN(CC)c1ccccc1`, the call was inactive.

`ClC1=C(Cl)C2(Cl)C3C(Cl)C(Cl)CC3C1(Cl)C2(Cl)Cl` (stereo not given): the AC50 was 48.4 µM (active).

With `CC(C)(C)N(NC(=O)c1ccc(Cl)cc1)C(=O)c1ccccc1`, the result was inactive.

On to `CCCCC(CC)COP(=O)(Oc1ccccc1)Oc1ccccc1` (stereo not given), for which the compound was called inactive.

Take `CC1(C)CN=C(NN=C(/C=C/c2ccc(C(F)(F)F)cc2)/C=C/c2ccc(C(F)(F)F)cc2)NC1`: the AC50 is 44 µM (active).

Consider `O=P(OCC(Br)CBr)(OCC(Br)CBr)OCC(Br)CBr` (stereo not given), for which the call was inactive.

With `CCNc1nc(Cl)nc(NC(C)(C)C)n1`, the compound was classed as inactive.

Source of the values: PubChem BioAssay (EPA / NIEHS).
